# Hits are enriched below; roughly 3.7% of the tested compounds scored in any of these assays.
# B2AR arrestin ag = beta-arrestin recruitment by human beta2-adrenergic receptor ligands | P07550 | HTLA Tango cells, beta-arrestin recruitment, luciferase luminescence, 18 h | Potency, µM (doses to about 46.1 µM), most hits filed as activators | 44,000 tested, under 10 active | AID 1347077;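 note: potency is the fitted concentration of half-maximal effect; 0% = DMSO and full agonism = EC100 isoproterenol or metaproterenol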
#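 First, Tango cells carrying beta2-AR and beta-arrestin fusions received compound up to 46 microM. After 18 hr at 37 degrees C, luciferase substrate was added for 15 minutes, then luminescence gave %Activity for curve fitting.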
# NTMT1 inhibitor = inhibitors of human N-terminal methyltransferase NTMT1 | NTMT1 MTase-Glo SAH luminescence, purified enzyme | Potency, µM (highest dose often 114 µM), without a hit: at the top dose activity change, negative = inhibition, actives largely listed as inhibitors | actives 2.5% (n = 59,000) | AID 1645870;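 note: potency is the fitted concentration of half-maximal effect; plate controls were DMSO vehicle for no effect and no enzyme for full effect; nearly all actives have a fitted effect of over 65% in size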
# Target sequence (Q9BV86 whole entry, looked up): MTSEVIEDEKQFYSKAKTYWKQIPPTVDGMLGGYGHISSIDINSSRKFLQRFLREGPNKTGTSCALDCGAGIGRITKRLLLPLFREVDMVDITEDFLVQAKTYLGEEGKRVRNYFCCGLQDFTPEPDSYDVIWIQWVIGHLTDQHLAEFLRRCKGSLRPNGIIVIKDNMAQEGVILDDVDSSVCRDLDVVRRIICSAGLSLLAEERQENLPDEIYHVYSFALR
# FH mod = Identification of activators of human fumarate hydratase by quantitative high-throughput screening. Fumarate hydratase, mitochondrial (Homo sapiens), P07954. FH coupled MDH/diaphorase resazurin fluorescence, 15 min. Potency, µM (doses to about 79.9 µM), without a hit: at the top dose activity change, negative = inhibition, most hits filed as inhibitors. actives 0.22% (n = 54,000). AID 1347055, 2019; note: potency is the fitted concentration of half-maximal effect; % is set by controls: 0 for no effect and ±100 for the full control effect; the screen sought activators but most active calls are inhibition curves; nearly all actives have a fitted effect of over 45% in size
# PTAP-TSG101 blk = blocks PTAP binding to human TSG101, validation; Q99816; Fluorescence polarization, FITC-PTAP peptide/Tsg101, 20 min; Potency, µM (titrated, usually from 115 µM), actives largely listed as inhibitors; 44,000 tested, under 10 active; AID 1347069; note: potency is the fitted concentration of half-maximal effect; 0% is about no effect
#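 Read-out is FITC fluorescence polarization. Compounds were added to Tsg101 binding domain (10 uM final), then FITC-PTAP peptide (50 nM final), 20 min at r.t. Total S+P intensity flags fluorescent compounds.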
# GPR32 ag = activates human resolvin D1 receptor GPR32; O75388; CHO-K1 GPR32 beta-arrestin PathHunter luminescence, 90 min; zero percent set by DMSO-only wells; activation, % at 76.9 µM; actives 2.5% (n = 48,000);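 active = activation of at least 60% and not above a set upper limit, about 1 call in 100 departs from these limits; inconclusive = activation of 40% to 60%, or above that upper limit; inactive = activation under 40%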; note: 0% is about no effect
# Target sequence (O75388 whole entry, looked up): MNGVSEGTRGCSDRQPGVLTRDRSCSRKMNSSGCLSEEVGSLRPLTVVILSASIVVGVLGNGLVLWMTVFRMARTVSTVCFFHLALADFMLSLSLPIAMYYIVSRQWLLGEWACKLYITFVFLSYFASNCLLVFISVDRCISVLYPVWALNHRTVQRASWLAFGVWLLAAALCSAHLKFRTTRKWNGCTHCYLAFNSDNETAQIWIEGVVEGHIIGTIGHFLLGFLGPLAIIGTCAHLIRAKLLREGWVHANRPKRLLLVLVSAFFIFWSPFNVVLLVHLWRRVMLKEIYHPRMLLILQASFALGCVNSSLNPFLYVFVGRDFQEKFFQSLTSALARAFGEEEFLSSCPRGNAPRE
#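 Step 1: seed CHO-K1 GPR32 beta-arrestin cells, 2,500/well, overnight at 37 °C. Step 2: add compounds, 90 min at 37 °C. Step 3: detection reagent, 1 h ambient, then luminescence.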
# GALK inh = inhibits human galactokinase. recombinant GALK, Kinase-Glo ATP luminescence, 1 h. Potency, µM (highest dose often 57.5 µM), for the others: at the highest dose activity, negative = inhibition, usual class: inhibitors. 44,000 tested, under 10 active. AID 1347072;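 note: plate controls were full GALK reaction for no effect and reaction lacking GALK for full effect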
#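 5 nM GALK with 35 µM ATP and 100 µM galactose in HEPES pH 8.0, MgCl2, NaCl, DTT, BSA; 1 h RT reaction, remaining ATP detected by Kinase-Glo Plus luminescence after 10 min; qHTS concentration series.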
# Starred values were filed as active, the others as inactive; i = inactive; u = inconclusive; x = not tested or not shown; ! = not confirmed by another sample; [ ] = remark or other dose. Unless noted, calls come from the whole dose curve; as a rule, active = well fitted curve in the direction sought with a large enough effect; inconclusive = small, poorly fitted or top-dose-only effect, or another doubt; inactive = no such curve, though single readings can be large; an effect the other way counts as inactive or inconclusive.
SMILES,B2AR arrestin ag,NTMT1 inhibitor,FH mod,PTAP-TSG101 blk,GPR32 ag,GALK inh
CCc1ccc(NC(=O)CN(c2cc(C)cc(C)c2)S(=O)(=O)c2c(C)[nH]c(=O)[nH]c2=O)cc1,i,9%,-7%,i,76*,0%
Cc1ccc(C(=O)Nc2ccc(S(=O)(=O)O)c3cc(S(=O)(=O)O)cc(S(=O)(=O)O)c23)cc1NC(=O)c1cccc(NC(=O)Nc2cccc(C(=O)Nc3cc(C(=O)Nc4ccc(S(=O)(=O)O)c5cc(S(=O)(=O)O)cc(S(=O)(=O)O)c45)ccc3C)c2)c1,x,34%[57.5 µM],14µM*,x,-15,x
Cc1ccc(-n2[nH]c(C)c(N=Nc3cccc(-c4cccc(C(=O)O)c4)c3O)c2=O)cc1C,x,35µM*!,u,x,30,x
Cc1ccc(NS(=O)(=O)c2ccc3c(c2)C2C=CCC2C(c2ccc(C(=O)O)cc2)N3)cc1C (centres undefined),x,25µM*,x,x,x,x
O=c1onc2cnc3ccccc3n12,x,x,-10%[53.3 µM],x,68*,x
Cc1cccc(-c2nc(CCNC(=O)Cc3ccc(F)cc3)cs2)c1,i,10%,-4%,i,-16,0%
O=[N+]([O-])c1ccccc1CSc1nc2ncc(Br)cc2[nH]1,x,4%[57.5 µM],x,x,x,x
S=C(Nc1ccccn1)c1ccccn1,x,8.9µM*,x,x,x,x
COc1cc(NC(C)CCCN)c2ncccc2c1 (centres undefined),x,40µM*,u,x,9,x
C[N+](C)(C)CCOP(=O)(O)OP(=O)([O-])OC[C@H]1O[C@@H](n2ccc(N)nc2=O)[C@H](O)C1O (some centres undefined),x,x,-12%[53.3 µM],x,x,x
COc1cc2ncnc(Nc3ccc(O)cc3)c2cc1OC,x,-11%[57.5 µM],2%,x,x,x
COc1ccc2c(c1)C=C1Cn3c-2c(C2CCCCC2)c2ccc(cc23)C(=O)NS(=O)(=O)N(C)CCOCCN(C)C1=O,x,45µM*,u,x,x,x
Cc1ccc(-c2ccc(=O)n(CC(=O)N(C)[C@@H](C)c3ccccc3)n2)cc1,x,-1%,x,x,x,x
Cc1cc(O)c(-c2ccnc3cc(-c4ccccc4)nn23)cc1Cl,i,u,6%,i,90*,-2%
O=c1cc(COc2ccccc2Cl)nc2scc(-c3ccccc3)n12,i,2%,-7%,i,86*,9%
Cc1ccccc1C(=O)N1CCc2cc(-c3nc(NC(=O)c4ccc5c(c4)OCO5)sc3C)ccc21,x,4%,x,x,x,x
COCCCNC(=O)Cn1c(=O)n(Cc2ccc(C(=O)NCc3ccc(C)cc3)cc2)c(=O)c2ccccc21,i,79µM*,-8%,i,98*,1%
COc1ccc(C(=O)/C=C/c2cn(CC(O)CN3CCCCCC3)c3ccccc23)cc1OC (centres undefined),i,45µM*,-20%,i,u,-2%
Cc1ccccc1N1CC(c2nc3ccccc3n2Cc2ccc(Br)cc2)CC1=O (centres undefined),i,-1%,u,i,92*,3%
Cc1cccc(N2CCN(C(=O)C3CCN(S(=O)(=O)c4c(C)noc4C)CC3)CC2C)c1 (centres undefined),i,11%,-4%,i,108*,3%
CCCOC(=O)c1c(C)oc2c1cc(NS(=O)(=O)c1ccc(OCC)cc1)c1ccccc12,i,-14%,-10%,i,0,-1%
O=[N+]([O-])c1cccc(CSc2nc3ncc(Br)cc3[nH]2)c1,x,0%[57.5 µM],x,x,x,x
C#CC(C)(CC)NC(=O)Cn1nnc(-c2ccc(OCc3ccccc3C)cc2)n1 (centres undefined),i,-27%,-8%,i,62*,9%
CCc1cccc(NS(=O)(=O)c2ccc(-n3cccn3)cc2)c1,i,0%,-13%,i,86*,1%
CC1CCN(C(=O)CC#N)CC1N(C)c1ncnc2[nH]ccc12 (centres undefined),x,3%[57.5 µM],0%,x,x,x
SMILES,B2AR arrestin ag,NTMT1 inhibitor,FH mod,PTAP-TSG101 blk,GPR32 ag,GALK inh
COc1ccc(C)cc1NC(=O)Cn1c(=O)oc2cc(S(=O)(=O)N3CCCCCC3)ccc21,i,-5%,2%,i,-6,-2%
C[C@]12CC[C@@H]3c4ccc(O)cc4CC[C@H]3[C@@H]1CC[C@@H]2O,x,u,-23%[53.3 µM],x,-9,x
CCN(C(=O)C1CCC(CNS(=O)(=O)c2cccc3nsnc23)CC1)c1ccc(C)c(C)c1 (centres undefined),i,17%,-35%,i,-17,9%
Cc1cccc(NC(=O)CSc2nc(-c3cccs3)nc3cc(=O)[nH]n23)c1,i,x,x,i,-22,4%
O=C(Nc1ccc(Cl)c(C(F)(F)F)c1)C1CCN(S(=O)(=O)c2cccc3nonc23)CC1,i,10%,-22%,i,79*,3%
CCN1CCc2c(sc(NC(=O)CSc3ccccc3)c2-c2nc3ccccc3s2)C1,i,3%,10%,40µM*,-30,-7%
CCC(=O)N1CCc2cc(S(=O)(=O)CCC(=O)NCc3ccc(OC)cc3)ccc21,i,17%,1%,i,-3,0%
C=C1CCC[C@]2(C)C=C3OC(=O)C(C)=C3C[C@@H]12,x,3%,x,x,x,x
Cc1cccc(CNC(=O)c2ccc(-c3nc(CS(=O)(=O)c4ccccc4)c(C)o3)cc2)c1,i,-5%,-21%,i,80*,-1%
Clc1ccc(CSc2nc3ncc(Br)cc3[nH]2)cc1Cl,x,8%,x,x,x,x
CC(/C=C/[C@@H]1C[C@]1(C)c1ccc2c(c1)C(C)(C)CCC2(C)C)=C\C(=O)O,x,-3%,x,x,x,x
c1cncc(-c2ccc(CNc3nc(N4CCCC4)nc4ccccc34)cc2)c1,x,40µM*,x,x,x,x
O=C1C[C@@H](c2ccc(O)cc2)Oc2cc(O)ccc21,x,-1%[57.5 µM],-2%,x,x,x
Cc1ccc(Nc2cc(-c3ccccc3)nc(C)n2)cc1,i,6%,-20%,i,-6,-12%
Cc1noc2ncnc(NCCc3ccccc3)c12,i,11%,4%,i,u,-2%
CNCc1ccccc1,x,56µM*,-1%[53.3 µM],x,-2,x
O=C(Nc1ccc(C(F)(F)F)cc1)C1CCC(CNS(=O)(=O)c2cccc3nsnc23)CC1 (centres undefined),i,0%,-7%,i,114*,0%
COc1cc(-c2nc3nc[nH]n3c2Nc2ccc(C(C)C)cc2)ccc1O,i,45µM*,-32%,i,-19,5%
COc1cc(C(=O)OC[C@H]2O[C@H](O[C@@]3(CO)O[C@@H](CO)[C@H](O)[C@H]3O)[C@H](O)[C@@H](O)[C@@H]2O)ccc1O,x,14%[29.8 µM],6%[53.3 µM],x,x,x

# Source: PubChem
